Data taken from PubChem BioAssay (Tox21).
Unmarked numbers belong to inactive results. Inconclusive results are not listed. Entries that show only a call come without a potency. Calls of active or inactive are those of the source. Unless noted, calls come from the whole dose curve; as a rule, active = well fitted curve in the direction sought with a large enough effect in the repeat runs; inconclusive = weak or mixed curves; inactive = no such curve, though single readings can be large; an effect the other way counts as inactive or inconclusive.

Key:
[1] = qHTS assay to identify small molecule agonists of the hypoxia (HIF-1) signaling pathway - cell viability counter screen (AID 1224844; calls by dose curve; note: nearly all actives have a fitted effect of over 50% in size)
How it was run: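 Cytotoxicity was measured in parallel with the HRE-driven beta-lactamase readout: after 17 hrs of compound exposure at 37C, HRE-bla ME-180 cells received CellTiter-Glo and luminescence was recorded 30 min later.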

[2] = qHTS assay to identify small molecule agonists of H2AX (AID 1224845; active = well fitted activation curve with a large enough effect in the signal ratio in the repeat runs, not every such curve was filed as active; the % refers to the signal ratio)
How it was run: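 Phospho-H2AX Ser139 measured by HTRF (ex 320 nm; em 665 and 620 nm) after 24 hr antibody incubation. Compounds, 15 concentrations, 0.76% DMSO, were applied to CHO-K1 cells for 3hr at 37C before lysis.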

[3] = qHTS assay to identify small molecule agonists of the hypoxia (HIF-1) signaling pathway (AID 1224846; active = well fitted activation curve with a large enough effect in the signal ratio in the repeat runs, not every such curve was filed as active; the % refers to the signal ratio)
How it was run: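 Compounds from the Tox21 10K library, dissolved in DMSO, are tested for induction of a hypoxia response element–controlled beta-lactamase reporter in ME-180 cells. Exposure lasts 17 hrs at 37C after a 5 hr settling period, followed by CCF4-AM FRET substrate.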

[4] = qHTS assay to identify small molecule antagonists of the estrogen related receptor (ERR) signaling pathway from Tox21 library (AID 1224848); note: nearly all actives have a fitted effect of over 50% in size
How it was run: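 ERR cell line, 2,000 cells/well. 6 h settle, then compound (DMSO) added; 18 h at 37 C; ONE-Glo luminescence after 30 min RT.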

[5] = qHTS assay to identify small molecule agonists of the estrogen related receptor (ERR) signaling pathway from Tox21 library (AID 1224849; calls by dose curve; note: nearly all actives have a fitted effect of over 15% in size); details: ERR reporter cell line, ONE-Glo luciferase, 18 h; at 92.4 µM (top of the series) unless noted
How it was run: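 Cells carrying the ERR reporter were plated and allowed to settle for 6 h, exposed to library compounds for 18 h at 37 C, then lysed with ONE-Glo and luminescence measured.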

[6] = qHTS RealTime-Glo MT Cell Viability Assay in HepG2 cells - 24 hour (AID 1224867); note: nearly all actives have a fitted effect of over 50% in size
How it was run: (§1)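 Real-time, nonlytic viability: 600 HepG2 cells/well mixed with NanoLuc enzyme plus prosubstrate; 5 h settle, compound (DMSO) added by pintool; luminescence monitored over 40 h at 37 C.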

[7] = qHTS RealTime-Glo MT Cell Viability Assay in HEK293 cells - 32 hour (AID 1224868); note: top concentration of the series differs between compounds; nearly all actives have a fitted effect of over 50% in size
How it was run: (§2)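 Cells + reagent dispensed (600 cells/well, HEK293) → 5 h at 37 C/5% CO2 → 23 nL compound in DMSO pinned → 40 h at 37 C → luminescence read at 0, 8, 16, 24, 32, 40 h.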

[8] = A CellTox Green Cytotoxicity Assay to monitor cytotoxicity in HEK293 cells - 0 hour (AID 1224869); note: nearly all actives have a fitted effect of over 50% in size
How it was run: (§3)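 Cells (HEK293, 600/well) and dye reagent are dispensed together. After 5 h at 37 C, 23 nL compound is pinned in. Plates stay at 37 C for 40 h with fluorescence read at 0h, 8h, 16h, 24h, 32h and 40h.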

[9] = qHTS RealTime-Glo MT Cell Viability Assay in HepG2 cells - 40 hour (AID 1224870); note: nearly all actives have a fitted effect of over 50% in size
How it was run: (§4)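 Real-time viability: cells seeded at 600 per well together with NanoLuc and cell-permeant prosubstrate, compounds added after 5 h incubation. Luminescence tracked at 0, 8, 16, 24, 32 and 40 h of exposure.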

[10] = A CellTox Green Cytotoxicity Assay to monitor cytotoxicity in HEK293 cells - 40 hour (AID 1224871); note: nearly all actives have a fitted effect of over 45% in size
How it was run: as §3

[11] = qHTS RealTime-Glo MT Cell Viability Assay in HEK293 cells - 16 hour (AID 1224872)
How it was run: as §2

[12] = qHTS RealTime-Glo MT Cell Viability Assay in HepG2 cells - 8 hour (AID 1224873); note: nearly all actives have a fitted effect of over 55% in size
How it was run: as §4

[13] = qHTS RealTime-Glo MT Cell Viability Assay in HEK293 cells - 40 hour (AID 1224874); details: RealTime-Glo luminescence; max response: hits give low values; note: nearly all actives have a fitted effect of over 50% in size
How it was run: (§5)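 Real-time viability in HEK293: signal arises when living cells convert a prosubstrate for NanoLuc in the medium, so luminescence tracks viable cell number. Compound (23 nL, DMSO) added 5 h post-seeding; kinetic reads at 0–40 h, 37 C.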

[14] = A CellTox Green Cytotoxicity Assay to monitor cytotoxicity in HEK293 cells - 24 hour (AID 1224875); note: nearly all actives have a fitted effect of over 45% in size
How it was run: as §3

[15] = A CellTox Green Cytotoxicity Assay to monitor cytotoxicity in HepG2 cells - 16 hour (AID 1224876); note: nearly all actives have a fitted effect of over 45% in size
How it was run: (§6)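 Cells and non-lytic dye reagent are dispensed together (600 HepG2 cells/well) and incubated 5 h before DMSO compound transfer. Kinetic fluorescence is then recorded in the same wells during 40 h at 37 C.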

[16] = qHTS RealTime-Glo MT Cell Viability Assay in HepG2 cells - 32 hour (AID 1224877); note: nearly all actives have a fitted effect of over 55% in size
How it was run: as §1

[17] = A CellTox Green Cytotoxicity Assay to monitor cytotoxicity in HepG2 cells - 24 hour (AID 1224878); note: nearly all actives have a fitted effect of over 45% in size
How it was run: as §6

[18] = A CellTox Green Cytotoxicity Assay to monitor cytotoxicity in HepG2 cells - 40 hour (AID 1224879); note: nearly all actives have a fitted effect of over 40% in size
How it was run: as §6

[19] = qHTS assay to identify small molecule agonists of H2AX - cell viability counter screen (AID 1224847; calls by dose curve; note: top concentration of the series differs between compounds; nearly all actives have a fitted effect of over 30% in size)
How it was run: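 Compounds tested at 15 concentrations were incubated 3 hr at 37C with wild-type CHO-K1 cells; cellular ATP-based luminescence (CellTiter-Glo) indicated viability.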

[20] = qHTS RealTime-Glo MT Cell Viability Assay in HEK293 cells - 0 hour (AID 1224880); note: nearly all actives have a fitted effect of over 45% in size; note: potency is the fitted concentration of half-maximal effect
How it was run: as §5

Row | SMILES | outcome [1] | outcome [2] | outcome [3] | Potency [4] | activity change, positive = activation [5] | outcome [6] | Potency [7] | outcome [8] | outcome [9] | Potency [10] | Potency [11] | outcome [12] | max response [13] [%] | outcome [14] | outcome [15] | outcome [16] | outcome [17] | Potency [18] | Potency [19] | Potency [20]
1 | COP(=O)(OC)OC(c1ccc(Cl)cc1)P(=O)(OC)OC (stereo not given) | inactive | inactive | inactive | inactive | 1.9% [at 42.5 µM] | inactive | inactive | inactive | inactive | inactive | inactive | inactive | 4.98 | inactive | inactive | inactive | inactive | inactive | – | –
2 | C=C1CC/C=C(\C)CC[C@@H]2[C@@H]1CC2(C)C | inactive | inactive | – | inactive | 0.265% | inactive | inactive | inactive | inactive | inactive | inactive | inactive | 2.22 | inactive | inactive | inactive | inactive | inactive | inactive | inactive
3 | COCCOCCOCCOCCO | inactive | inactive | inactive | – | – | inactive | inactive | inactive | inactive | inactive | inactive | inactive | 4.56 | inactive | inactive | inactive | inactive | inactive | – | inactive
4 | COCCOC(=O)C1=C(C)NC(C)=C(C(=O)OC(C)C)C1c1cccc([N+](=O)[O-])c1 (stereo not given) | inactive | inactive | inactive | – | – | – | – | inactive | – | inactive | – | – | – | inactive | inactive | – | inactive | inactive | inactive | 2.39 µM (active)
5 | CCOCCOCCOCC | inactive | inactive | inactive | – | – | inactive | inactive | inactive | inactive | inactive | inactive | – | 4.8 | inactive | inactive | inactive | inactive | inactive | – | inactive
6 | CC(S)C(=O)NCC(=O)O (stereo not given) | inactive | inactive | inactive | – | – | inactive | inactive | – | inactive | – | inactive | inactive | 11.2 | – | inactive | inactive | inactive | inactive | – | inactive
